Experimental data as given in PubChem BioAssay.
Activity calls are given as the source filed them. No rule for the calls is given here.

Each compound was assayed against Pantothenate synthetase (Mycobacterium tuberculosis (strain ATCC 25618 / H37Rv)) (UniProt P9WIL5) (assay: Recombinant Mtb pantothenate synthetase (PanC) inhibitors, coupled enzyme, confirmatory (AID 375;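 also: 0% = full reaction with vehicle and 100% = no enzyme background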)). Conditions: coupled enzyme assay; at 10 µM, hits give high values.
Chain of Pantothenate synthetase (Mycobacterium tuberculosis (strain ATCC 25618 / H37Rv)) (P9WIL5 whole entry, looked up): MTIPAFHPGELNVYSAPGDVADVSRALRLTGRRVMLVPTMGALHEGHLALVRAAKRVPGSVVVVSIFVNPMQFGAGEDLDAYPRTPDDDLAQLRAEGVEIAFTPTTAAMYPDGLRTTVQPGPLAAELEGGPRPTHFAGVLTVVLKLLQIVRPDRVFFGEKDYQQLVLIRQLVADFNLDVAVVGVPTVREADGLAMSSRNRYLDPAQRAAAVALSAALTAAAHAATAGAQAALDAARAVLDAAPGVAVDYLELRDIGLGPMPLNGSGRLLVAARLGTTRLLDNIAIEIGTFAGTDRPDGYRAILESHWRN

Compound | inhibition
O=c1oc2ccccc2c2nccnc12 | 0% (inactive)
Cc1cc(C)nc(SCC(=O)Nc2ccc(S(=O)(=O)Nc3nccs3)cc2)n1 | 0% (inactive)
CCOc1nc2ccccc2nc1NS(=O)(=O)c1ccccc1 | 1% (inactive)
COc1ccc(Cl)cc1C(=O)n1nc(C)cc1C | 0% (inactive)
CCOC(=O)C1CCCN(C(=O)CNS(=O)(=O)c2ccc(Br)s2)C1 (stereo not given) | 8% (inactive)
CC(Cc1ccc(O)c(O)c1)C(C)Cc1ccc(O)c(O)c1 (stereo not given) | 0% (inactive)
CCOC(=O)N1CCN(Cc2ccccc2F)CC1 | 19% (inactive)
O=C(NCc1ccco1)c1c2c(nc3ccccc13)CCC2 | 0% (inactive)
C=CCNS(=O)(=O)c1ccc2nsnc2c1 | 0% (inactive)
COc1ccc(OC)c(NC(=O)CCN2CCC(C)CC2)c1 | 0% (inactive)
O=S(=O)(c1cc(Cl)ccc1Br)N1CCOCC1 | 0% (inactive)
CCOC(=O)CSc1ncnc2c1cnn2-c1ccc(C)cc1 | 15% (inactive)
COc1cc(Br)cc(/C=N/c2ncn[nH]2)c1O | 5% (inactive)
CCOC(=O)CSc1nnc(NCC(=O)OC(C)C)c(=O)[nH]1 | 4% (inactive)
COCCNC(=O)C(C)N(c1ccc(Oc2ccccc2)cc1)S(C)(=O)=O (stereo not given) | 0% (inactive)
Cc1nc2sc(C(c3ccccc3)N3CCN(c4ccccc4F)CC3)c(O)n2n1 (stereo not given) | 0% (inactive)
Cc1sc(NC(=O)CSc2nnc(COc3ccccc3)n2C)c(C#N)c1C | 6% (inactive)
O=c1c2[nH]c3ccc(Cl)cc3c2ncn1Cc1ccccn1 | 0% (inactive)
CC(=O)c1c(C)nn(C(C)CC(=O)O)c1C (stereo not given) | 0% (inactive)
Cc1cccc(C2CC(c3ccc(Br)cc3)Nc3nc(N)nn32)c1 (stereo not given) | 0% (inactive)

Compound | inhibition
CCSc1nc2ccccc2n1CCC(=O)O | 0% (inactive)
COc1ccc(CCNC(=O)CSc2nnc(CNc3ccc(Cl)cc3)o2)cc1OC | 0% (inactive)
Cc1nc2cc(NC(=O)N3CC4(C)CC3CC(C)(C)C4)ccc2n1C (stereo not given) | 8% (inactive)
CCOC(=O)C(C)C1(O)c2ccccc2-c2ncccc21 (stereo not given) | 0% (inactive)
COc1ccc(C2C3=C(CCCC3=O)Nc3nc(SCc4ccccc4)nn32)cc1OC (stereo not given) | 0% (inactive)
c1ccc(-c2nnc(SCc3nc4ccccc4[nH]3)o2)cc1 | 0% (inactive)
CCC1CCCCN1C(=O)CSc1nnc(-c2ccc(OC)cc2)o1 (stereo not given) | 0% (inactive)
COc1ccc(-n2ccnc2SCC(=O)NCc2ccc3c(c2)OCO3)cc1 | 1% (inactive)
CCOC(=O)C1CCCN(c2nc3ccccc3nc2C(C#N)C(=O)NCc2ccccc2)C1 (stereo not given) | 0% (inactive)
COC(=O)Cn1c(C)nc2c(sc3nc(C)cc(C)c32)c1=O | 3% (inactive)
COc1ccc(-c2nn3c(-c4ccncc4)nnc3s2)cc1OC | 0% (inactive)
O=C1C2C3C=CC(C3)C2C(=O)N1c1cccc(N2C(=O)C3C4C=CC(C4)C3C2=O)n1 (stereo not given) | 0% (inactive)
COC(=O)c1cn(-c2ccccc2)nc1C(=O)OC | 2% (inactive)
COc1cc(S(=O)(=O)NC2CCCCC2)ccc1Cl | 1% (inactive)
COc1cc(-c2noc(-c3ccccc3C(=O)NCc3ccco3)n2)cc(OC)c1OC | 9% (inactive)
FC(F)(F)COc1nc(N2CCCCC2)nc(N2CCNCC2)n1 | 4% (inactive)
COC(=O)c1ccccc1NC(=O)C12CCC(C)(C(=O)O1)C2(C)C (stereo not given) | 0% (inactive)
Cc1cc(=O)n(CCO)c(O)c1C#N | 0% (inactive)
Cc1cnc(-c2nnc(N(C)C(=O)C3CCOC3)s2)cn1 (stereo not given) | 3% (inactive)
CCOC(=O)N1CCN(C(=O)CCc2ccc(S(=O)(=O)NCCc3ccccc3)cc2)CC1 | 3% (inactive)
